aSyn UTR act: Activators via SNCA 5'UTR binding, MLPCN; alpha-synuclein 5'UTR reporter, activators screen; hit rate 7.1% among 300,000; activity score, % (tested at 7.5 µM), hits read low; in the data active = activity score below about -60%
Active calls of the source: *. Not all results are given here.

What do the screens show for `CCN(CC)S(=O)(=O)c1ccc(Cl)c(C(=O)Oc2cccc(-c3cnc4ccccc4n3)c2)c1`?
aSyn UTR act: -90*

Results for c1csc(-c2nc3c4ccccc4c4ccccc4c3[nH]2)c1 ?
aSyn UTR act: -73*

What do the screens show for `CN1C2CCC1/C(=C\c1ccccc1F)C(=O)/C2=C/c1ccccc1F`?
aSyn UTR act: -89*

How did O=C1Nc2ccccc2/C1=N/c1sc2c(c1C(=O)NCCc1ccccc1)CCCC2 do in these assays?
aSyn UTR act: -87*

Results for CCOc1ccc2c(c1)C(C)=CC(C)(C)N2S(=O)(=O)c1ccc(NC(C)=O)cc1 ?
aSyn UTR act: 70

How did CCOC(=O)/C(C#N)=C/c1c[nH]c2ccccc12 do in these assays?
aSyn UTR act: -66*

What do the screens show for `COC(=O)c1cnn(-c2cc(Oc3ccccc3)ncn2)c1N`?
aSyn UTR act: -127*

What do the screens show for `O=C(Nc1nc(-c2ccc3c(c2)OCCO3)cs1)c1ccco1`?
aSyn UTR act: -77*

How did COc1ccc(-n2ncc3c(N4CCC(C(N)=O)CC4)ncnc32)cc1 do in these assays?
aSyn UTR act: -124*

Results for COc1ccc(OCc2nc(N)nc(Nc3ccc(C)cc3)n2)cc1 ?
aSyn UTR act: -69*

Results for COc1ccc(C(=O)NC2=Nc3ccccc3N=C(C)C2c2ccccc2)cc1 (stereo unspecified) ?
aSyn UTR act: -228*

What do the screens show for `C#CCOCCOCCOCCNc1nc(N2CCN(C(=O)CCCCCCCCCCNC(=O)[C@H](CCCCN)n3cc(C[C@@H](C)CC)nn3)CC2)nc(N2CCN(C(=O)CCCCCCCCCCNC(=O)[C@H](CCCCN)n3cc(C[C@@H](C)CC)nn3)CC2)n1`?
aSyn UTR act: 107

Results for CCn1cnc2cc(NC(=O)c3cccs3)ccc21 ?
aSyn UTR act: -109*

How did Oc1ccc(Br)cc1C=Nc1cccn2cc(-c3ccccc3)nc12 do in these assays?
aSyn UTR act: -80*

Results for O=C(/C=C/c1ccc(Cl)cc1)NCCc1ccccc1 ?
aSyn UTR act: -67*

How did Cc1nn(C)cc1/C=C/C(=O)c1ccccc1 do in these assays?
aSyn UTR act: -110*

Results for O/N=C/c1ccccc1OCc1ccc(Cl)cc1 ?
aSyn UTR act: -98*

Results for CCOC(=O)Oc1ccc2c(=O)c(Oc3cccc(C)c3)coc2c1 ?
aSyn UTR act: -75*

What do the screens show for `Nc1ccccc1C#CC(=O)c1ccccc1`?
aSyn UTR act: -90*

How did O=c1cc2[nH]c3ccccc3c(=O)n2nc1-c1ccccc1 do in these assays?
aSyn UTR act: -125*

What do the screens show for `Cc1ccc(/C(N)=N/OC(=O)c2ccc(F)cc2)cc1`?
aSyn UTR act: -194*

How did O=C(Nc1ccccc1)c1nnsc1S(=O)c1ccc(Cl)cc1 (stereo unspecified) do in these assays?
aSyn UTR act: -103*

What do the screens show for `CSc1ccccc1C(=O)Nc1ccc2c(c1)CCC2`?
aSyn UTR act: -135*

How did COc1ccc(-c2nnc(-c3cccs3)o2)cc1OC do in these assays?
aSyn UTR act: -148*

What do the screens show for `CCOC(=O)Nc1ccc(NC(=O)c2ccccc2F)cc1`?
aSyn UTR act: -149*

Results for CCc1ccc(NC(=O)Nc2ccon2)cc1 ?
aSyn UTR act: -136*

What do the screens show for `c1ccc(Nc2cccc(Nc3ccccc3)n2)cc1`?
aSyn UTR act: -125*

What do the screens show for `OC1CCC(NC(=S)Nc2ccc(SC(F)F)cc2)CC1` (stereo unspecified)?
aSyn UTR act: -126*

Results for CCOc1cccc(-c2nc3cc(C)ccc3o2)c1 ?
aSyn UTR act: -153*

What do the screens show for `COC(=O)c1ccc2c(c1)C(C)(C)C(/C=C/c1ccccc1O)=[N+]2C`?
aSyn UTR act: 118

What do the screens show for `C/C(CC(=O)Nc1cc(C)ccn1)=N\NC(=O)COc1cccc(C)c1`?
aSyn UTR act: -110*

How did Cc1cc(-c2ccc(C(C)C)c(S(=O)(=O)N3CCN(c4ccccc4)CC3)c2)on1 do in these assays?
aSyn UTR act: 56

How did COc1cc(C(C)=O)ccc1OCc1cc(C(=O)N(C)CCC2CCCCO2)no1 (stereo unspecified) do in these assays?
aSyn UTR act: -188*

How did CCOc1ccc(/C=N/NC(=O)c2cc3c(OC)cc(OC)c(OC)c3[nH]2)cc1 do in these assays?
aSyn UTR act: -78*

Results for CSc1ncc(C(=O)Nc2ccc(C(C)=O)cc2)c(C)n1 ?
aSyn UTR act: -87*

How did CC1CCN(C(=O)COC(=O)c2ccccc2NC(=O)c2ccco2)CC1 do in these assays?
aSyn UTR act: -73*

How did CC(Oc1ccccc1)C(=O)NC1=NCCS1 (stereo unspecified) do in these assays?
aSyn UTR act: -108*

What do the screens show for `Cc1ccc(NC(=O)c2ccc(CSc3nnnn3C)cc2)cc1`?
aSyn UTR act: -165*

How did CC(=O)c1cc(-c2ccccc2)n(CC(=O)NC2CCCC2)c1C do in these assays?
aSyn UTR act: -65*

How did CCc1ccc(-c2cc(C(=O)N3N=C(C(F)F)CC3(O)C(F)F)c3ccccc3n2)cc1 (stereo unspecified) do in these assays?
aSyn UTR act: -68*

How did O=C(Nc1cccc([N+](=O)[O-])c1)c1[nH]ncc1Cl do in these assays?
aSyn UTR act: -227*

What do the screens show for `COc1ccc(C(=O)/C=C/Nc2cccc(C)n2)cc1OC`?
aSyn UTR act: -195*
